# Inconclusive results are not listed. A call without a number means that no potency is given here. Values without a mark were called inactive. Activity calls are given as the source filed them. Unless noted, the call rests on the fitted dose curve.
# What was measured:
# [1] = qHTS assay to identify small molecule agonists of the NFkB signaling pathway (AID 1159509; active means well fitted curve in the direction sought with a large enough effect in the signal ratio in the repeat runs, not every such curve was filed as active; the % refers to the signal ratio; further: series mostly up to about 61 µM)
# In short: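 Agonist activity was read as beta-lactamase-driven FRET change (460 and 530 nm emission, 405 nm excitation) following 1.5 hr substrate loading at room temperature. Beforehand, ME-180 NFkB-bla reporter cells were treated with compounds for 5 hr at 37 C.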
# [2] = qHTS assay to identify small molecule agonists of the NFkB signaling pathway - cell viability counter screen (AID 1159515); further: series mostly up to about 61 µM; nearly all actives have a fitted effect of over 55% in size
# In short: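 ME-180 NFkB-bla cells, 2,000/well; overnight attach; compound 5 hr, 37 C/5% CO2; LiveBLAzer substrate 1.5 hr RT; then CellTiter-Glo in same wells, 30 min RT, luminescence read.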
# [3] = qHTS assay to identify small molecule agonists of the endoplasmic reticulum stress response signaling pathway (AID 1159516; active means well fitted activation curve with a large enough effect in the signal ratio in the repeat runs, not every such curve was filed as active; the % refers to the signal ratio)
# In short: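 HeLa ESRE-bla reporter line; cpd 5 h, 37 C/5% CO2; LiveBLAzer B/G FRET substrate 2 h RT; ex 405, em 460/530 nm.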
# [4] = qHTS assay to identify small molecule agonists of the endoplasmic reticulum stress response signaling pathway - cell viability counter screen (AID 1159517);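 further: HeLa cells carrying an ER stress response element beta-lactamase reporter; series mostly up to about 61 µM; nearly all actives have a fitted effect of over 50% in size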
# In short: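 In parallel with the ESRE reporter read, cytotoxicity was scored by CellTiter-Glo luminescence (30 min, room temperature) on HeLa ESRE-bla cells dosed for 5 hr.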
# [5] = qHTS assay to identify small molecule antagonists of the retinoid-related orphan receptor gamma (ROR-gamma) signaling pathway - cell viability counter screen (AID 1159520; active means well fitted curve in the direction sought with a large enough effect in the repeat runs; an effect the other way counts as inactive or inconclusive; further: nearly all actives have a fitted effect of over 50% in size)
# In short: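 Tet-on ROR gamma CHO cells were given compounds for 2 hr, then doxycycline hyclate at 1 uM final, and incubated 16 hr at 37 C. Viability was measured as ATP content by CellTiter-Glo luminescence.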
# [6] = biological target: Nuclear receptor ROR-gamma (Homo sapiens) (UniProt P51449); assay: qHTS assay to identify small molecule antagonists of the retinoid-related orphan receptor gamma (ROR-gamma) signaling pathway (AID 1159521; active means well fitted curve in the direction sought with a large enough effect in the repeat runs; an effect the other way counts as inactive or inconclusive; further: top concentration of the series differs between compounds; nearly all actives have a fitted effect of over 50% in size)
# In short: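 Antagonist read-out: drop in luminescence (ONE-Glo) from an RORE-LUC reporter in CHO cells with doxycycline-inducible ROR-gamma; 2 hr compound pretreatment, 1 uM doxycycline, 16 hr incubation at 37 C.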
# [7] = qHTS assay to identify small molecule agonists of the AP-1 signaling pathway - cell viability counter screen (AID 1159525); further: nearly all actives have a fitted effect of over 55% in size
# In short: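 Same-well cytotoxicity counter screen of the Tox21 10K library in ME-180 cells. The readout is ATP-dependent luminescence after 5 h compound treatment. Data are normalised to DMSO and tetra n-octyl ammonium bromide controls.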
# [8] = qHTS assay to identify small molecule agonists of the AP-1 signaling pathway (AID 1159526)
# [9] = biological target: Retinoic acid receptor RXR-alpha (Homo sapiens) (UniProt P19793); assay: qHTS assay to identify small molecule agonists of the RXR signaling pathway (AID 1159527); further: nearly all actives have a fitted effect of over 35% in size; further: potency means the concentration at half of the fitted maximal effect
# In short: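 Agonist-mode beta-lactamase reporter assay: HEK 293T RXR-alpha-UAS-bla cells treated 16 hr at 37 C with compounds, 9-cis retinoic acid as positive control. LiveBLAzer FRET substrate, 405 nm excitation, 460/530 nm emission.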
# Retinoic acid receptor RXR-alpha (Homo sapiens), sequence (P19793 whole entry, looked up): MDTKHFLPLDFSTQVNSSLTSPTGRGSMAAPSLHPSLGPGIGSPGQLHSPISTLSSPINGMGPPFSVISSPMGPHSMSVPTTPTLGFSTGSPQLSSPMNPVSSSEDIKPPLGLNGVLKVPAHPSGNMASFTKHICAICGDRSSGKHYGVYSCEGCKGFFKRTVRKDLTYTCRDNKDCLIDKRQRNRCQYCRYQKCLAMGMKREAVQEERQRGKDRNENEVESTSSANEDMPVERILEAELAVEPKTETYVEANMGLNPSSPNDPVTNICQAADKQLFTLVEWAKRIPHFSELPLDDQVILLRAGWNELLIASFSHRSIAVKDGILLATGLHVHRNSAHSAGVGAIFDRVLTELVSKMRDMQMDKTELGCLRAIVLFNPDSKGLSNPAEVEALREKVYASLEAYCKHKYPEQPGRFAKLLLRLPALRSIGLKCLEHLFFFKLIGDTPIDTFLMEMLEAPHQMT
Structure (SMILES),outcome [1],outcome [2],outcome [3],outcome [4],outcome [5],outcome [6],outcome [7],outcome [8],Potency [9],activation [1],"activity, negative = cytotoxic [2]",activation [3],"activity change, negative = cytotoxicity [4]","activity, negative = cytotoxicity [5]","activity change, negative = inhibition [6]","viability change, negative = cytotoxic [7]",activation [8],activation [9]
ONc1ccccc1,inactive,inactive,inactive,inactive,inactive,inactive,inactive,inactive,inactive,,,,,,,,,
COC(=O)CCCCC(CCSS/C(CCO)=C(\C)N(C=O)Cc1cnc(C)nc1N)SC(C)=O (centres undefined),inactive,inactive,inactive,inactive,inactive,inactive,inactive,inactive,inactive,,,,,,,,,
C=CC(=O)CCCCC,inactive,inactive,inactive,inactive,inactive,inactive,inactive,inactive,inactive,,,,,,,,,
CC1OCCC1=O (centres undefined),inactive,inactive,inactive,inactive,inactive,inactive,inactive,inactive,inactive,,,,,,,,,
COC(=O)c1ccccc1C(=O)O,inactive,inactive,inactive,inactive,inactive,inactive,inactive,inactive,21.9 µM (active),,,,,,,,,
COc1nc(N)nc2nc[nH]c12,inactive,inactive,inactive,inactive,inactive,inactive,inactive,inactive,inactive,,,,,,,,,
O=C1NC(c2ccccc2)(c2ccccc2)C(=O)N1COP(=O)(O)O,inactive,inactive,inactive,inactive,inactive,inactive,inactive,inactive,inactive,,,,,,,,,
CCn1cc(C(=O)O)c(=O)c2cnc(N3CCCC3)nc21,,,,,,,,,,0.219% [at 6.95 µM],-27.6% [at 6.95 µM],1.19% [at 6.95 µM],-11.8% [at 6.95 µM],1.16% [at 8.39 µM],14.3% [at 8.39 µM],0.489% [at 6.97 µM],-6.77% [at 6.97 µM],0.584% [at 6.98 µM]
Cn1c(=O)c2c(ncn2CCO)n(C)c1=O,inactive,inactive,inactive,inactive,inactive,inactive,inactive,inactive,inactive,,,,,,,,,
COc1cc2c(cc1OC)CN(C(=O)[C@H](C)N[C@@H](CCc1ccccc1)C(=O)O)[C@H](C(=O)O)C2,inactive,inactive,inactive,inactive,inactive,inactive,inactive,inactive,inactive,,,,,,,,,
CCCC(=O)OCCC(C)CCC=C(C)C (centres undefined),inactive,inactive,inactive,inactive,inactive,inactive,inactive,inactive,inactive,,,,,,,,,
CCC(C(=O)OCCN1CCOC(c2ccccc2)C1C)c1ccccc1 (centres undefined),inactive,inactive,inactive,inactive,inactive,inactive,inactive,inactive,inactive,,,,,,,,,
CCCCCc1cccc(=O)o1,inactive,inactive,inactive,inactive,inactive,inactive,inactive,inactive,inactive,,,,,,,,,
CN(C)CCN(C)CCO,inactive,inactive,inactive,inactive,inactive,inactive,inactive,inactive,inactive,,,,,,,,,
CCC/C=C(\C=O)CC,inactive,inactive,inactive,inactive,inactive,inactive,inactive,inactive,inactive,,,,,,,,,
Cc1cc(-c2ccccc2)nnc1NCCN1CCOCC1,inactive,inactive,inactive,inactive,inactive,inactive,inactive,inactive,inactive,,,,,,,,,
O=C1c2ccccc2C(=O)c2cc(Cl)ccc21,,,,,,,,,,-0.467% [at 6.95 µM],13.9% [at 6.95 µM],0.175% [at 6.95 µM],0.196% [at 6.95 µM],5.88% [at 8.39 µM],38.6% [at 8.39 µM],1.45% [at 6.97 µM],-9.9% [at 6.97 µM],2.02% [at 6.98 µM]
COS(=O)(=O)O,inactive,inactive,inactive,inactive,inactive,inactive,inactive,inactive,inactive,,,,,,,,,
NCCOCCN,inactive,inactive,inactive,inactive,inactive,inactive,inactive,inactive,inactive,,,,,,,,,
O=C(CCCl)NCCc1ccccc1,inactive,inactive,inactive,inactive,inactive,inactive,inactive,inactive,inactive,,,,,,,,,
Cc1cccc(Cl)c1,inactive,inactive,inactive,inactive,inactive,inactive,inactive,inactive,inactive,,,,,,,,,
COCCc1ccccn1,inactive,inactive,inactive,inactive,inactive,inactive,inactive,inactive,inactive,,,,,,,,,
O=S(=O)(O)c1ccc2c(N=Nc3ccc(S(=O)(=O)O)c4ccccc34)c(O)c(S(=O)(=O)O)cc2c1,,,,,,,,,,0.493% [at 6.95 µM],6.88% [at 6.95 µM],-2.39% [at 6.95 µM],0.511% [at 6.95 µM],-3.34% [at 8.39 µM],0.236% [at 8.39 µM],6.35% [at 6.97 µM],-3.05% [at 6.97 µM],0.333% [at 6.98 µM]
OC[C@@H](O)C(O)[C@@H](O)CO (some centres undefined),inactive,inactive,inactive,inactive,inactive,inactive,inactive,inactive,1.57 µM (active),,,,,,,,,
CC(C)=CCC/C(C)=C/COC=O,inactive,inactive,inactive,inactive,inactive,inactive,inactive,inactive,inactive,,,,,,,,,
CC(C)C[C@@H]1[C@H](c2ccccc2)OC(=O)N1CCCN1CCCCCC1,inactive,inactive,inactive,inactive,inactive,inactive,inactive,inactive,inactive,,,,,,,,,

# Reference: PubChem BioAssay (Tox21)
